# Data from article PMC11006913.
# Changes are numbered by the printed parent chain.
# How the values were obtained:
# Assay in all cases: PBM; 200 nM protein, PBS
# Settings in all cases: dsDNA, one strand shown
# VENTX [1] = molecular target: T1, VENTX (Homo sapiens, UniProt O95231 78-163, R121Q)
# T1 sequence: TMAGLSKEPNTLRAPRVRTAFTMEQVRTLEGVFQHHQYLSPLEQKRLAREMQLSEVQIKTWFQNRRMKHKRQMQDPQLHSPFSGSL
# HOXA4 [2] = molecular target: HOXA4 (Homo sapiens, UniProt Q00056 201-287, W262R)
# ALX4 = ALX4 (Homo sapiens, UniProt Q9H161 200-286)
# ALX4, sequence (Q9H161 200-286): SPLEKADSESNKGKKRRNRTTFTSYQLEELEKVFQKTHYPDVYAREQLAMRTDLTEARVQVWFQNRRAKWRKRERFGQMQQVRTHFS
# PRRX1 [3] = molecular target: PRRX1 (Homo sapiens, UniProt P54821 80-166, F113S)
# PRRX1 (Homo sapiens, UniProt P54821 80-166, F113S), sequence (P54821 80-166 F113S): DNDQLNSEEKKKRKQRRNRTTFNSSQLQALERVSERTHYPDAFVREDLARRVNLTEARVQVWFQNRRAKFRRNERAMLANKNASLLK
# HOXB6 = HOXB6 (Homo sapiens, UniProt P17509 132-218, K202E)
# HOXB6, sequence (P17509 132-218 K202E): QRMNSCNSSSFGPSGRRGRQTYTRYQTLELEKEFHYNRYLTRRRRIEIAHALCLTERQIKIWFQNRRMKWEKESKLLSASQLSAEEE
# HOXA2 [4] = molecular target: HOXA2 (Homo sapiens, UniProt O43364 129-215, R185T)
# HOXA2 (Homo sapiens, UniProt O43364 129-215, R185T), sequence (O43364 129-215 R185T): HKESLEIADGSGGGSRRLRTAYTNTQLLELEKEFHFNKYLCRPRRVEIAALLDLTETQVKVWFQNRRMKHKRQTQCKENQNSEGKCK
# HOXA4 [5] = molecular target: HOXA4 (Homo sapiens, UniProt Q00056 201-287, R217L)
# HOXA4 (Homo sapiens, UniProt Q00056 201-287, R217L), sequence (Q00056 201-287 R217L): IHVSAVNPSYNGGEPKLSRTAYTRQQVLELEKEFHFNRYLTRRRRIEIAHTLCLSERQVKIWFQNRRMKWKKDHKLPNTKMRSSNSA
# HOXB4 = HOXB4 (Homo sapiens, UniProt P17483 148-234, V174I)
# HOXB4, sequence (P17483 148-234 V174I): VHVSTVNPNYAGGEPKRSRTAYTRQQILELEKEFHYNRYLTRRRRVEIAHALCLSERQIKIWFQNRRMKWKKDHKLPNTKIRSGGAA
# HOXA2 [6] = molecular target: HOXA2 (Homo sapiens, UniProt O43364 129-215, R185K)
# HOXA2 (Homo sapiens, UniProt O43364 129-215, R185K), sequence (O43364 129-215 R185K): as the sequence (O43364 129-215 R185T) above, with T57K counted along it
# HOXA4 [7] = molecular target: HOXA4 (Homo sapiens, UniProt Q00056 201-287)
# HOXA4 (Homo sapiens, UniProt Q00056 201-287), sequence (Q00056 201-287): as the sequence (Q00056 201-287 R217L) above, with L17R counted along it
# MSX2 [8] = molecular target: MSX2 (Homo sapiens, UniProt P35548 130-214)
# MSX2 (Homo sapiens, UniProt P35548 130-214), sequence (P35548 130-214): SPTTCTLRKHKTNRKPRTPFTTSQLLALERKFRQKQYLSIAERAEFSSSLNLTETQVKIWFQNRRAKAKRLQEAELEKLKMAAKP
# MSX2 [9] = molecular target: MSX2 (Homo sapiens, UniProt P35548 130-214, F161Y)
# MSX2 (Homo sapiens, UniProt P35548 130-214, F161Y), sequence (P35548 130-214 F161Y): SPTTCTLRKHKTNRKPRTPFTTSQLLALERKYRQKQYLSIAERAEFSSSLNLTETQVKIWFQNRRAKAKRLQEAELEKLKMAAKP
# VAX1 [10] = molecular target: VAX1 (Homo sapiens, UniProt Q5SQQ9 86-172, T142I)
# VAX1 (Homo sapiens, UniProt Q5SQQ9 86-172, T142I), sequence (Q5SQQ9 86-172 T142I): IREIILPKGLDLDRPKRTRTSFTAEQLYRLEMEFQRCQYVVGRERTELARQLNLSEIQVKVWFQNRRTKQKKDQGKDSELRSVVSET
# HOXA4 [11] = molecular target: HOXA4 (Homo sapiens, UniProt Q00056 201-287, W262F)
# HOXA4 (Homo sapiens, UniProt Q00056 201-287, W262F), sequence (Q00056 201-287 W262F): as the sequence (Q00056 201-287 R217L) above, with L17R, W62F counted along it
# PRRX1 [12] = molecular target: PRRX1 (Homo sapiens, UniProt P54821 80-166)
# PRRX1 (Homo sapiens, UniProt P54821 80-166), sequence (P54821 80-166): as the sequence (P54821 80-166 F113S) above, with S34F counted along it
# VAX1 [13] = molecular target: VAX1 (Homo sapiens, UniProt Q5SQQ9 86-172, K157R)
# VAX1 (Homo sapiens, UniProt Q5SQQ9 86-172, K157R), sequence (Q5SQQ9 86-172 K157R): as the sequence (Q5SQQ9 86-172 T142I) above, with I57T, K72R counted along it
# HOXA7 [14] = molecular target: HOXA7 (Homo sapiens, UniProt P31268 116-202)
# HOXA7 (Homo sapiens, UniProt P31268 116-202), sequence (P31268 116-202): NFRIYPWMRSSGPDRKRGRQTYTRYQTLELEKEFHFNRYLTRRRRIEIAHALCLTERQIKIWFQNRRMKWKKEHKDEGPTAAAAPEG
# PAX4 = molecular target: T2, PAX4 (Homo sapiens, UniProt O43316 9-242, R200Q)
# T2 sequence: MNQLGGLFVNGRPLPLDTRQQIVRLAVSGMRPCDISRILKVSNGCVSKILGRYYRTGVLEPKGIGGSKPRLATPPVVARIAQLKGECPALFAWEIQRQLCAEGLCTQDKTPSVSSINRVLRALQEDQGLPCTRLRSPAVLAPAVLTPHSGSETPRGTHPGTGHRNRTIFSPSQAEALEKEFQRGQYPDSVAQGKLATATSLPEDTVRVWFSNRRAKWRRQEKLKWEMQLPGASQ
# HOXA7 [15] = molecular target: HOXA7 (Homo sapiens, UniProt P31268 116-202, W177C)
# HOXA7 (Homo sapiens, UniProt P31268 116-202, W177C), sequence (P31268 116-202 W177C): as the sequence (P31268 116-202) above, with W62C counted along it
# VENTX [16] = molecular target: T3, VENTX (Homo sapiens, UniProt O95231 78-163, Y115F)
# T3 sequence: T1 sequence with Y38F, Q44R
# HOXA4 (Homo sapiens, UniProt Q00056 201-287, W262R), sequence (Q00056 201-287 W262R): as the sequence (Q00056 201-287 R217L) above, with L17R, W62R counted along it
Sequence,binding signal (VENTX [1]),binding signal (HOXA4 [2]),binding signal (ALX4),binding signal (PRRX1 [3]),binding signal (HOXB6),binding signal (HOXA2 [4]),binding signal (HOXA4 [5]),binding signal (HOXB4),binding signal (HOXA2 [6]),binding signal (HOXA4 [7]),binding signal (MSX2 [8]),binding signal (MSX2 [9]),binding signal (VAX1 [10]),binding signal (HOXA4 [11]),binding signal (PRRX1 [12]),binding signal (VAX1 [13]),binding signal (HOXA7 [14]),binding signal (PAX4),binding signal (HOXA7 [15]),binding signal (VENTX [16])
GTCAATTA,"11.7 upbm affinity estimate (log intensity, higher = more binding, comparable within an allelic series)","10.5 upbm affinity estimate (log intensity, higher = more binding, comparable within an allelic series)","13.9 upbm affinity estimate (log intensity, higher = more binding, comparable within an allelic series)","11 upbm affinity estimate (log intensity, higher = more binding, comparable within an allelic series)","9.73 upbm affinity estimate (log intensity, higher = more binding, comparable within an allelic series)","12.9 upbm affinity estimate (log intensity, higher = more binding, comparable within an allelic series)","12.1 upbm affinity estimate (log intensity, higher = more binding, comparable within an allelic series)","13.9 upbm affinity estimate (log intensity, higher = more binding, comparable within an allelic series)","13.2 upbm affinity estimate (log intensity, higher = more binding, comparable within an allelic series)","13.8 upbm affinity estimate (log intensity, higher = more binding, comparable within an allelic series)","13.8 upbm affinity estimate (log intensity, higher = more binding, comparable within an allelic series)","13.4 upbm affinity estimate (log intensity, higher = more binding, comparable within an allelic series)","13.1 upbm affinity estimate (log intensity, higher = more binding, comparable within an allelic series)","11.3 upbm affinity estimate (log intensity, higher = more binding, comparable within an allelic series)","13.3 upbm affinity estimate (log intensity, higher = more binding, comparable within an allelic series)","13.2 upbm affinity estimate (log intensity, higher = more binding, comparable within an allelic series)",–,–,–,–
AAATTAAT,–,"10.6 upbm affinity estimate (log intensity, higher = more binding, comparable within an allelic series)","14 upbm affinity estimate (log intensity, higher = more binding, comparable within an allelic series)","11.2 upbm affinity estimate (log intensity, higher = more binding, comparable within an allelic series)","10.1 upbm affinity estimate (log intensity, higher = more binding, comparable within an allelic series)",–,"12.1 upbm affinity estimate (log intensity, higher = more binding, comparable within an allelic series)","13.6 upbm affinity estimate (log intensity, higher = more binding, comparable within an allelic series)",–,"13.6 upbm affinity estimate (log intensity, higher = more binding, comparable within an allelic series)","13.4 upbm affinity estimate (log intensity, higher = more binding, comparable within an allelic series)","13.1 upbm affinity estimate (log intensity, higher = more binding, comparable within an allelic series)","12.5 upbm affinity estimate (log intensity, higher = more binding, comparable within an allelic series)","11.5 upbm affinity estimate (log intensity, higher = more binding, comparable within an allelic series)","13.3 upbm affinity estimate (log intensity, higher = more binding, comparable within an allelic series)","12.4 upbm affinity estimate (log intensity, higher = more binding, comparable within an allelic series)","11.3 upbm affinity estimate (log intensity, higher = more binding, comparable within an allelic series)","12.4 upbm affinity estimate (log intensity, higher = more binding, comparable within an allelic series)","8.83 upbm affinity estimate (log intensity, higher = more binding, comparable within an allelic series)",–
ATTAATAG,"11.7 upbm affinity estimate (log intensity, higher = more binding, comparable within an allelic series)","10.6 upbm affinity estimate (log intensity, higher = more binding, comparable within an allelic series)",–,–,"10.1 upbm affinity estimate (log intensity, higher = more binding, comparable within an allelic series)",–,"12 upbm affinity estimate (log intensity, higher = more binding, comparable within an allelic series)","13.7 upbm affinity estimate (log intensity, higher = more binding, comparable within an allelic series)",–,"13.6 upbm affinity estimate (log intensity, higher = more binding, comparable within an allelic series)",–,–,"12.5 upbm affinity estimate (log intensity, higher = more binding, comparable within an allelic series)","11.3 upbm affinity estimate (log intensity, higher = more binding, comparable within an allelic series)",–,"12.4 upbm affinity estimate (log intensity, higher = more binding, comparable within an allelic series)","11.6 upbm affinity estimate (log intensity, higher = more binding, comparable within an allelic series)",–,"9.03 upbm affinity estimate (log intensity, higher = more binding, comparable within an allelic series)",–
TAATTGCA,"11.8 upbm affinity estimate (log intensity, higher = more binding, comparable within an allelic series)",–,–,–,"10 upbm affinity estimate (log intensity, higher = more binding, comparable within an allelic series)","12.7 upbm affinity estimate (log intensity, higher = more binding, comparable within an allelic series)","11.9 upbm affinity estimate (log intensity, higher = more binding, comparable within an allelic series)",–,"13.4 upbm affinity estimate (log intensity, higher = more binding, comparable within an allelic series)",–,"13.9 upbm affinity estimate (log intensity, higher = more binding, comparable within an allelic series)","13.6 upbm affinity estimate (log intensity, higher = more binding, comparable within an allelic series)","12.5 upbm affinity estimate (log intensity, higher = more binding, comparable within an allelic series)",–,–,"12.4 upbm affinity estimate (log intensity, higher = more binding, comparable within an allelic series)","11.6 upbm affinity estimate (log intensity, higher = more binding, comparable within an allelic series)",–,"8.79 upbm affinity estimate (log intensity, higher = more binding, comparable within an allelic series)","11.6 upbm affinity estimate (log intensity, higher = more binding, comparable within an allelic series)"
